The values below come from PubChem BioAssay (NCI).

What all share (test): NCI-60 one-dose screen, 48 h (100 = growth as untreated, 0 = no growth, -100 = all killed)
Holding throughout (conditions): 10 µM unless noted

In experiment [1] the test system is MALME-3M melanoma.
Experiment [2] deals with MDA-MB-231 breast.
Experiment [3] deals with RXF 393 renal.
Experiment [4] concerns SF-268 CNS.
For experiment [5], the system named is SF-295 CNS.
Experiment [6] relates to SF-539 CNS.
The test system of experiment [7] is UACC-257 melanoma.
Experiment [8] has as its system M14 melanoma.
Experiment [9] deals with HCT-15 colon.
The test system of experiment [10] is HT29 colon.
In experiment [11] the test system is SNB-19 CNS.
In experiment [12] the test system is U251 CNS.
Experiment [13] relates to PC-3 prostate.
Experiment [14] has as its system UACC-62 melanoma.
In experiment [15] the test system is LOX IMVI melanoma.
Experiment [16] relates to SK-MEL-28 melanoma.
The subject of experiment [17] is SK-MEL-2 melanoma.
Experiment [18] concerns SNB-75 CNS.
Experiment [19] relates to SK-MEL-5 melanoma.

About 83,000 compounds went through this panel and 20% of them were active in at least one assay; those are over-represented in the sample as a whole.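 Single-concentration screen, 48 h exposure, 96-well plates. Endpoint: percent growth. Below 10 = active.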 Values without a mark were called inactive. Active and inactive are the calls of the source.

`CN1C(=O)C(=Cc2cn(Cc3ccccc3)c3ccc(Br)cc23)C(=O)N(C)C1=O`: the growth in [1] was 113%; in [2], 105%; in [3], 57.6%; in experiment [4], 96.7%; in experiment [5], 75.8%; in experiment [6], 97.5%. The growth in experiment [7] is 99.1%; in experiment [8], 99.8%; in experiment [9], 95.4%; in [10], 101%; in experiment [11], 98.6%; in [12], 97.5%. Moreover, the growth was 89.1% in experiment [13]; 73.3% in [14]; 102% in experiment [15]; 113% in experiment [16]; 107% in experiment [17].

With `O=C1Cc2cc(CCN3CCN(CCOCCO)CC3)c(Cl)cc2N1Cc1ccc(-c2ccccc2-c2nn[nH]n2)cc1`, the growth in [1] was 91.8%; in [2] it was 92.1%; in experiment [3] it was 113%; in experiment [4], 117%; in [5] it was 93.5%; in [7], 81.4%. Besides, the growth in experiment [8] is 92.6%; in experiment [9], 86.6%; in experiment [10], 94.2%; in [18], 82.6%; in experiment [11], 90.5%; in experiment [12], 94.1%. Also, the growth in experiment [13] is 56.1%; in [19], 100%; in experiment [14] it was 74.9%; in [15] it was 89.7%; in experiment [16], 101%; in [17] it was 81.1%.

With `COc1ccc(-n2nc3c(c2-c2ccc(OC)c(OC)c2)-c2oncc2CC3)cc1`, the growth in experiment [1] was 100%; in [2] it was 80%; in experiment [3], 83.8%; in experiment [4] it was 84%; in [5], 84%; in [6], 114%. In addition, the growth in experiment [7] was 110%; in experiment [8], 93.6%; in [10] it was 80%; in experiment [18] it was 94.2%; in [11], 96.9%; in experiment [12], 85.3%. Moreover, the growth in [13] is 88.3%; in experiment [19] it was 81.8%; in experiment [14], 73.3%; in [16], 75.1%; in experiment [17] it was 92.8%.

For the molecule `Cc1nn(-c2ccc(Cl)cc2)c2nc3c(nc12)C(=O)c1ccccc1-3`, the growth is 84.7% in experiment [1]; 52.7% in experiment [2]; 45.4% in experiment [3]; 72.4% in experiment [4]; 36.4% in experiment [5]; 91.5% in experiment [7]. The growth in experiment [8] was 70.5%; in experiment [9], 98.5%; in experiment [10], 65.1%; in experiment [18], 95.5%; in experiment [11] it was 87.2%; in [12], 47%. The growth in experiment [13] was 54.9%; in experiment [19], 65.8%; in [14], 55.2%; in [15], 51.2%; in [16], 28.4%; in experiment [17], 79.7%.

As for `O=C1c2ccccc2-c2c1nc1ccccc1[n+]2[O-]`, the growth in [1] was 90.2%; in [2], 108%; in experiment [4], 98.2%; in experiment [5], 108%; in experiment [6], 101%; in experiment [7] it was 107%. Further, the growth in experiment [8] is 97.9%; in experiment [9], 101%; in experiment [10], 105%; in [18], 103%; in experiment [11], 103%; in experiment [12], 103%. The growth is 99.4% in experiment [13], 105% in experiment [14], 113% in experiment [16] and 107% in experiment [17].

Regarding `Oc1ccc(Cc2ccc(O)c(C3CC(c4ccc(Cl)cc4)=NN3)c2)cc1C1CC(c2ccc(Cl)cc2)=NN1` (stereo unspecified), the growth in [1] is 29.7%; in [2], 12.7%; in experiment [3], 66.5%; in experiment [4] it was 29.8%; in experiment [5] it was -26.9% (active); in [6], 40.7%. Besides, the growth is 23.7% in experiment [7]; 24.5% in experiment [8]; 51% in experiment [10]; 36.1% in [18]; 29.4% in experiment [11]; 12.7% in [12]. The growth in experiment [13] was 23.8%; in experiment [19], 24.4%; in experiment [14], 36.3%; in experiment [16], 57.7%; in experiment [17], -10.8% (active).

Regarding `COc1ccc(-c2c(N)noc2-c2cc(OC)c3c(c2)OCCO3)cc1`, the growth in experiment [1] is 81.2%; in experiment [2], 27.5%; in experiment [3], 39.2%; in experiment [4], 26.8%; in experiment [5] it was 12.8%; in experiment [6], 4.21% (active). The growth is 72.6% in [7]; -16.2% (active) in experiment [8]; 15.7% in experiment [9]; 8.42% (active) in [10]; 46.2% in [11]; 25.5% in [12]. The growth was 26.8% in [13]; -21.3% (active) in experiment [19]; 32.7% in experiment [14]; 19.6% in experiment [15]; 49.9% in experiment [17].

On to `COc1ccc(C(=O)/C=C/c2c(Cl)nc3c(c(C)nn3-c3ccccc3)c2-c2ccc(Br)cc2)cc1`, for which the growth is 102% in [1]; 105% in experiment [2]; 101% in experiment [3]; 103% in [4]; 103% in [5]; 108% in experiment [7]. Also, the growth in experiment [8] was 100%; in experiment [9], 102%; in experiment [10], 100%; in experiment [18] it was 88.2%; in [11] it was 101%; in [12], 110%. Besides, the growth in experiment [13] was 107%; in experiment [19] it was 101%; in [14], 91.8%; in experiment [15], 96.4%; in experiment [16], 106%; in experiment [17], 93.8%.

On to `COC(=O)[C@]1(C(C)C)N[C@H](c2cn(-c3ccccc3)nc2-c2ccccc2)[C@@H]2C(=O)N(c3ccc(Cl)cc3)C(=O)[C@@H]21`, for which the growth in [1] is 107%; in experiment [2], 105%; in [3], 113%; in experiment [4], 90.8%; in experiment [5] it was 106%; in experiment [7], 107%. For the same molecule, the growth in experiment [8] was 87.6%; in experiment [9], 96%; in experiment [10] it was 98.1%; in experiment [18], 86.1%; in experiment [11], 99.1%; in experiment [12], 97.4%. Also, the growth in experiment [13] is 89.9%; in experiment [19], 101%; in experiment [14] it was 101%; in experiment [15], 92.1%; in experiment [16], 114%; in [17] it was 86.9%.
